NS1 inh – inhibitors of influenza NS1 protein function. Potency, µM (titrated, usually from 46.1 µM), for the others: at the top dose activity, positive = more growth. 270,000 tested, 0.4% active; calls by dose curve; further: actives are rising curves; nearly all actives have a fitted effect of over 50% in size
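Growth recovery, yeast-based: influenza A NS1 expressed in S. cerevisiae causes slow growth, and suppressors are detected by OD600. The parent strain without NS1 is used as positive control.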
Pf growth 48h – inhibits P. falciparum growth in the first generation, 48 h. P. falciparum luciferase growth in erythrocytes, 48 h. Potency, µM (series often up to 28.7 µM), without a hit: at the top dose activity change, negative = inhibition, actives largely listed as inhibitors. 310,000 tested, 5.9% active; further: on the % scale 0 is the no-effect control and ±100 the full control effect
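Compounds are pin-transferred into medium, infected erythrocytes (2% hematocrit, 0.1% parasitemia final) are added, and plates sit one parasite generation at 37 C in 5% CO2. Detection reagent is then added and luminescence measured.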
Pf growth 96h – P. falciparum growth inhibition at 96 hours; P. falciparum luciferase reporter growth, 96 h; Potency, µM (doses to about 28.7 µM), for the others: at the highest dose activity change, negative = inhibition, usual class: inhibitors; 320,000 tested, 6.9% active; AID 504834; further: on the % scale 0 is the no-effect control and ±100 the full control effect
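Compounds incubated with erythrocytes infected by luciferase-expressing P. falciparum (2% hematocrit, 0.05% parasitemia final) for 96 hours, 37 C in 5% CO2. Growth inhibition scored as decreased luciferase luminescence.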
SARS PLP yeast – SARS-CoV PLP inhibition in yeast; S. cerevisiae expressing SARS-CoV PLpro, growth rescue; Potency, µM (series often up to 32.9 µM), for inactives: top-dose activity, positive = growth rescue, actives largely listed as activators; 330,000 tested, 0.19% active; calls by dose curve; further: 0% is about no effect; nearly all actives have a fitted effect of over 55% in size
Active calls of the source: *; ? = inconclusive; · = no result shown. Only some compounds are listed: those with a hit (about 10% of all), similar ones and a draw of the others. Unless noted, the call rests on the fitted dose curve; in most records, active means well fitted inhibition curve with a large enough effect; inconclusive means small, poorly fitted or top-dose-only effect, or another doubt; inactive means no such curve, though single readings can be large or run the other way. Potency means the concentration at half of the fitted maximal effect.

SMILES	NS1 inh	Pf growth 48h	Pf growth 96h	SARS PLP yeast
CCCCCCc1c(C)nc(-n2[nH]c(C)c(CCO)c2=O)[nH]c1=O	10%	?	9.3µM*	0%
NS(=O)(=O)c1ccc(N2C(=O)C(=O)/C(=C(/O)c3ccccc3)C2c2ccc(Cl)cc2)cc1 (stereo not drawn)	?	-9%	-6%	1%
O=C(Nc1ccccc1)O[C@@H]1C[C@H]2CCC(=O)N3CC[C@@H](C1)[C@@H]23	-30%	108%	68%	-10%
CC1(C)CC(N2CCCCC2)=CC(=[N+]2CCCCC2)C1	-2%	?	?	0%
Oc1ccc(Br)cc1CNc1cnc2ccccc2c1	-6%	?	12µM*	-10%
CN(Cc1cccs1)C(=O)COc1cccc2c1OC(C)(C)C2	·	·	·	-11%
CCN1CCN(c2cc(C)c3cc(NC(=O)CCC(=O)Nc4ccc(OC)cc4OC)ccc3n2)CC1	-1%	13µM*	?	1%
O=C(N1CCCC1)C12CC3CC(CC(C3)C1)C2	4%	12µM*	-3%	?
COc1ccc(NC(=O)CN2CCC3(O)CCCCC3C2c2cc(OC)ccc2OC)cc1 (stereo not drawn)	-7%	?	?	9%
CCOC(=O)C(C)Sc1nc2c(c(-c3cccs3)c1C#N)CCC2 (stereo not drawn)	-9%	?	10µM*	-2%
O=c1c2cccc3c2c(nn1-c1ccccc1)-c1ccccc1-3	6%	-3%	?	8%
COc1ccc(C(C(=O)NC(C)(C)C)N(C(=O)CNC(=O)c2cccs2)c2ccc(C)cc2)cc1OC (stereo not drawn)	19%	?	?	-2%
C/C(=N\NC(=O)CN(c1ccccc1)S(=O)(=O)c1ccccc1[N+](=O)[O-])C(C)(C)C	16%	?	12µM*	-8%
COc1cc2nc(NCCCN3CCN(C)CC3)n3nc(-c4ccccc4)nc3c2cc1OC	-3%	·	·	7%
Cc1cc(C)cc(C(=O)NCC(=O)OCC(=O)NCc2ccco2)c1	·	0%	34%	0%
CCSc1nc2c(c(=O)[nH]1)C(c1ccncc1)C(C(=O)OC(C)C)=C(C)N2 (stereo not drawn)	-21%	?	10µM*	4%
NC(=S)Cc1ccc(Cl)cc1Cl	-1%	-3%	13%	22%
COc1ccc(C(=O)Nc2ccc(C(=O)OCC(=O)c3cccc4ccccc34)cc2)cc1	-6%	?	13µM*	12%
CC1(C)C2CC=C(/C=N/NC(=S)NCCc3ccccc3)C1C2 (stereo not drawn)	0%	?	1.5µM*	-1%
C=CCN1c2ccccc2[C@]23C[C@@H](C(=O)OC)N(C(=O)NCCC)C2=NC(C(=O)OC)=C(C(=O)OC)[C@H]13	11%	3.3µM*	4.1µM*	-1%
CCc1ccc(OCC(=O)Nc2ncc3c(n2)CC(C)(C)CC3=O)cc1	-2%	8%	3.3µM*	-2%
COc1cc(C(=O)NCCc2ncccc2C)ccc1OC1CCN(C(C)=O)CC1	-2%	9.3µM*	7%	-4%
CCOC(=O)c1c(CN2CCN(CCO)CC2)n(-c2ccccc2)c2cc(Br)c(O)cc12	-2%	2.1µM*	1.7µM*	0%
Cn1c2cc(B(O)O)sc2c2cnn(Cc3c(F)cccc3F)c(=O)c21	·	?	?	3%
Cc1ccc(S(=O)(=O)Nc2ccc(F)cc2)cc1C(=O)N1CCOCC1	·	·	·	-1%
SMILES	NS1 inh	Pf growth 48h	Pf growth 96h	SARS PLP yeast
C[C@H]1O[C@@H](OC2CC[C@]3(C=O)[C@H]4CC[C@]5(C)[C@@H](C6=CC(=O)OC6)CC[C@]5(O)[C@@H]4CC[C@]3(O)C2)CC2OC(C)(C)OC21 (stereo partly drawn)	4%	·	?	0%
COc1cc(/C=C(\C#N)C(=O)NCC2CCCO2)ccc1O (stereo not drawn)	-5%	-4%	20%	3%
CC1CCCCN1C(=O)c1cc2nc(-c3ccccc3)cc(-c3ccccc3)n2n1 (stereo not drawn)	-14%	8.3µM*	?	-38%
CCCC1=[N+](CC(=O)c2ccc(C)cc2)CCn2cccc21	-3%	10µM*	?	13%
O=C(NCc1ccccn1)C1CCN(C(=O)c2cc3sccc3n2Cc2ccc(F)cc2)CC1	·	-28%	?	-3%
CC(=O)c1cccc(NC(=S)N2CCN(c3ccccn3)CC2)c1	8%	-1%	-20%	-5%
COc1ccc(-c2c(C#N)c(N)nc3sc(C(=O)c4ccccc4)c(N)c23)cc1	7%	9.3µM*	-10%	9%
Cc1[nH]c(-c2ccc3c(c2)OCO3)nc1C(=O)O	-3%	·	-18%	-10%
Cc1ccc2cc(C#N)c(N3CCCN(C(=S)NCCCN(C)C)CC3)nc2c1	2%	10µM*	?	2%

Assay outcomes deposited in PubChem BioAssay by National Center for Advancing Translational Sciences (NCATS).
